# Assay outcomes from PubChem BioAssay.
# E-sel TNF inh: TNF alpha driven E-selectin expression inhibition | HUVEC TNFa-induced E-selectin immunofluorescence, high content | inhibition, % at 2 µM | 120,000 tested, 0.71% active;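 active = inhibition above the batch mean plus 3 SD, and confirmed as a hit on visual image review, cut at about 43% in these data; inconclusive = passes the inhibition cutoff but fails visual image review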
# VCAM1 TNFa inh: reduces TNF alpha induced VCAM1 expression in HUVEC. HUVEC TNFa-induced VCAM-1 immunofluorescence, high-content imaging. inhibition, % at 2 µM. 95,000 tested, 0.48% active;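 active = inhibition above the batch mean plus 3 SD, with images confirmed as a hit by eye, cut at about 37% in these data; inconclusive = inhibition above that limit but hit not confirmed in images; inactive = inhibition not above that limit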
# Phagocytosis inh: blocks phagocytosis by macrophages. 110,000 tested, 0.07% active. J774A.1 macrophage IgG-bead phagocytosis, imaging. inhibition, % at 5 µM;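 active = inhibition above the mean of the plate negative controls plus 5 SD, cut at about 13% in these data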;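 also: phagocytic index as fraction of beads internalized from green versus red external bead signal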
# INS promoter inh: TRM-6 insulin promoter activity inhibition; 130,000 tested, 0.9% active; AID 1273; TRM-6 cells (human fetal islet line), insulin promoter-eGFP reporter, imaging; reporter expression induced with tamoxifen; inhibition, % at 2 µM;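 active = inhibition above the mean plus 3 SD, with well images judged a real hit on visual review, cut at about 60% in these data, passing the limit was not always enough; inconclusive = inhibition over the cutoff but images rejected on review; inactive = inhibition not above the cutoff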
# TNFa cytotox: HUVEC cytotoxicity counter-screen, TNF alpha stimulated; 93,000 tested, 0.17% active; HUVEC TNFalpha-stimulated, Hoechst cell count, imaging; AID 848; cell count reduction, % at 2 µM;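 active = cell count reduction exceeding the screen mean by over 5 SD, scaled to untreated wells per plate, cut at about 78% in these data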;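 also: cells counted after 24 h of TNF alpha exposure following the 1 h pretreatment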
# cytoskel mod: alters cytoskeleton assembly in HUVEC cells; HUVEC TNFa F-actin phalloidin imaging, high content; inhibition, % at 2 µM; 91,000 tested, 0.18% active;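 active = inhibition above the batch mean plus 3 SD and confirmed as a hit by visual image inspection, cut at about 30% in these data, passing the limit was not always enough; inconclusive = above the inhibition threshold but rejected on visual inspection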
# A number is an active result; - = inactive; ? = inconclusive; . = no result given. Most compounds without a hit are left out; they make up all but 1.6% or so of the library.
SMILES,E-sel TNF inh,VCAM1 TNFa inh,Phagocytosis inh,INS promoter inh,TNFa cytotox,cytoskel mod
N#C/C(=C/c1ccc(Sc2nc3ccccc3[nH]2)o1)c1cccc(Br)c1,-,-,-,-,-,-
COc1cc(NC(=O)Cn2ncc(Cl)c(Cl)c2=O)c(C)cc1[N+](=O)[O-],83,.,.,.,.,.
O=c1oc(-c2cccs2)nc2sc3c(c12)CCC3,-,.,.,-,.,.
Cc1ccc(/C=c2\sc3n(c2=O)CN(c2cccc(Br)c2)CN=3)o1,62,-,.,-,-,-
CCCCn1c(C)nc2c(=O)n(C)c(=O)[nH]c21,.,-,-,73,-,-
C/C(=N\O)c1ccc2c3ccccc3n(C)c2c1,.,41,-,.,-,-
Cc1ccc2nc(SCC(=O)Nc3cc(C(F)(F)F)ccc3N3CCOCC3)[nH]c2c1,-,91,-,-,-,-
CCOC(=O)c1sc(N)c(C(=O)Nc2ccccc2OC)c1C,.,.,.,-,.,.
CCOc1ccc2nc(SC3CC(=O)N(c4ccc(OC)cc4OC)C3=O)sc2c1 (centres undefined),.,.,.,-,.,.
CCc1nnc(NC(=O)CSc2nnc(COc3ccccc3)n2-c2ccc(C)cc2)s1,.,-,-,-,-,90
COc1ccc(N2CCN(C(=O)CSc3nnc(-c4ccco4)n3C)CC2)cc1,-,.,.,.,.,.
O=C(N/N=C/c1ccncc1)c1ccccc1,-,62,.,-,-,-
CC1C/C(=C/c2ccccn2)C(=O)/C(=C/c2ccccn2)C1 (centres undefined),100,.,.,?,.,.
CC1(C)CC(=O)c2cnc(NC(=O)CCc3ccccc3)nc2C1,-,-,-,-,-,-
Cc1ccc(CNC(=O)CCNC(=O)c2ccco2)cc1,-,-,-,-,-,-
O=S(=O)(Nc1ccc(N2CCCCC2)cc1)c1cccs1,-,-,-,.,-,-
N#C/C(C(=O)NCc1ccco1)=C1/SC(Cc2ccc(Cl)cc2)C(=O)N1c1ccccc1 (centres undefined),-,-,.,-,-,-
O=c1cc(/C=C/c2ccccc2)oc2ccccc12,-,-,-,-,-,-
CCNc1nc(NCC)n2c(SCc3ccc(F)cc3)nnc2n1,-,91,-,.,88,-
CS(=O)(=O)N(CC(=O)N1CCCCCC1)c1ccccc1,-,-,-,-,-,-
Cc1cc(C)cc(CSCC(=O)N/N=C/c2ccc(OCC(=O)NCc3ccco3)cc2)c1,-,-,.,-,-,-
O=C(NCc1cccnc1)C1CCN(S(=O)(=O)c2cccs2)CC1,69,-,-,.,-,-
CC(C)CCN1CC(C(=O)NCCC2=CCCCC2)CC1=O (centres undefined),-,-,-,.,-,67.9
Cc1ccc(NS(=O)(=O)c2cc(C(=O)NCCSc3ccc(C)cc3)ccc2C)cc1,-,-,.,.,-,-
CC1Cc2nc(SCC(=O)Nc3nc4ccccc4s3)n(C)c(=O)c2S1 (centres undefined),-,-,-,.,-,-
SMILES,E-sel TNF inh,VCAM1 TNFa inh,Phagocytosis inh,INS promoter inh,TNFa cytotox,cytoskel mod
CCCCN1C(=O)C(NC(C)=O)c2ccccc21 (centres undefined),-,.,-,-,.,.
COc1cccc(-n2nnc3c(=O)n(CC(=O)Nc4cc(C)on4)cnc32)c1,.,.,.,-,.,.
O=c1/c(=C/c2ccco2)sc2n1CN(c1cccc(Br)c1)CN=2,-,-,-,-,-,-
O=C(NC(=S)N(CCCCO)C1CCCCC1)c1sc2ccccc2c1Cl,-,-,.,.,-,-
CC(=O)Nc1ccc(NC(=O)c2cccc3c2-c2ccccc2C3=O)cc1,.,.,.,75,.,.
Cc1ccc(NC(=S)c2nc3ccccc3[nH]2)c(C)c1,-,.,.,-,.,.
CCNc1nc(NCC)n2c(SCc3nc4ccccc4c(=O)[nH]3)nnc2n1,-,-,-,-,-,-
O=C(CSc1ccccn1)N/N=C/c1c[nH]c2ccccc12,.,.,.,-,.,.
O=C(COC(=O)c1ccc(NS(=O)(=O)c2ccc3c(c2)OCCO3)cc1)NC1CC1,-,-,-,92,-,-
COc1cccc(N/C(N)=N/c2nc(C(F)(F)F)cc(=O)[nH]2)c1,-,.,-,.,.,.
COc1ccc(N2CCN(C(=O)CN(c3ccc(Br)cc3)S(C)(=O)=O)CC2)cc1,-,-,-,75,-,-
Fc1ccc(-c2n[nH]c(=S)n2/N=C/c2c[nH]c3ccccc23)cc1,61,.,-,.,.,.
O=C(Oc1ccc(NC2=C(Cl)C(=O)c3ccccc3C2=O)cc1)c1ccc([N+](=O)[O-])cc1,-,.,.,62,.,.
O=C(c1cc2c(s1)CCCC2)N1CCN(S(=O)(=O)c2ccccc2C(F)(F)F)CC1,-,.,-,-,.,.
CC(=O)OC(C(=O)NCc1ccco1)c1cccnc1 (centres undefined),?,-,-,76,-,-
O=C(Nc1cccnc1)c1ccccc1O,-,-,-,-,-,-
Cc1ccc(O)c(CC(C)C)n1,-,-,-,84,-,-
CCCc1[nH]nc2c1C(c1cccnc1)C(C#N)=C(N)O2 (centres undefined),.,87,-,-,82,-
CCn1cc(C(=O)NCCCOC)c2cc(OC)c(OC)cc2c1=O,-,.,-,.,.,.
CCn1c(CNC(=O)c2ccccc2F)nnc1SCC(=O)NC1CCCCC1C (centres undefined),.,.,.,-,.,.
COCCN1CN(S(=O)(=O)c2ccccc2)c2nc3ccccc3nc21,63,.,-,-,.,.
COc1ccccc1-n1cnc2cc(NCc3cccs3)ccc21,-,82,.,-,-,32
Cc1ccc(N=c2oc3cc(O)ccc3cc2C(N)=O)cc1,-,-,-,.,-,-
Cc1ccc(CSc2nc3nc(C)cc(C)c3c(=O)[nH]2)cc1,-,.,.,-,.,.
Cc1nn(CC(=O)Nc2ccc(C(=O)N(C)C)cc2)c(=O)c2ccccc12,-,-,-,-,-,34
SMILES,E-sel TNF inh,VCAM1 TNFa inh,Phagocytosis inh,INS promoter inh,TNFa cytotox,cytoskel mod
CC1(C)CC(=O)c2cc(C(=O)NC3CCSC3=O)c(=O)n(-c3ccccc3)c2C1 (centres undefined),-,-,-,-,-,-
CN(C)CCNc1c2c(c(C#N)c3nc4ccccc4n13)CCCC2,-,-,-,.,-,-
Cc1ccc2nc(-c3sc4nc(C)cc(C)c4c3N)[nH]c2c1,-,-,.,-,-,-
Cc1nc2ccc(NC(=O)C3CCN(S(=O)(=O)c4cccs4)CC3)cc2s1,72,-,-,.,-,-
CC(=O)Nc1ccc(NC2=C(Cl)C(=O)c3ccccc3C2=O)cc1,-,.,.,-,.,.
O=c1[nH]c2ccccc2n1C1=CCCC1,-,-,-,.,-,-
COc1ccc(CCn2cnc(=O)c(C#N)c2C)cc1OC,-,.,.,-,.,.
O=S(=O)(Nc1ccc(S(=O)(=O)N2CCCCCC2)cc1)c1cccs1,-,-,-,86,-,-
